Screening data (PubChem BioAssay)
Only some compounds are listed: those with a hit (about 9.2% of all), similar ones and a draw of the others.
NPC1 promoter act: activates the NPC1 promoter | Huh7 NPC1 promoter luciferase reporter, 24 h | Potency, µM (series often up to 9.22 µM), usual class: activators | 320,000 tested, 2.4% active | AID 485313; also: nearly all actives have a fitted effect of over 60% in size
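Huh7 reporter cells (NPC1 promoter driving luciferase) are dosed with compound for 24 h at 37 °C, 5% CO2; luciferase detection reagent is then added and luminescence measured after 10 min at ambient temperature.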
SMN2 splice enh: enhancers of SMN2 splice variant expression. AID 1458. HEK293 SMN2-luciferase splicing reporter, luminescence, 30-36 h. 210,000 tested, 2.8% active. Potency, µM (top dose mostly 46.1 µM), usual class: activators; also: nearly all actives have a fitted effect of over 55% in size
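qHTS luciferase splicing reporter: luminescence rises when SMN2 exon 7 is included in transfected HEK293 cells. Compound exposure lasted 30-36 h at 37C, with 4.5 mM final sodium butyrate as control, followed by a ONE-Glo read.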
ELG1 repair inh: blocks ELG1-dependent DNA repair in HEK293T cells; AID 504467; HEK293T ELG1-luciferase reporter, luminescence, 16 h; DNA damage induced by 5-fluorouridine; Potency, µM (highest dose often 46.1 µM), most hits filed as inhibitors; 330,000 tested, 2.3% active; also: nearly all actives have a fitted effect of over 55% in size
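Quantitative HTS, concentration-response format. 2,000 cells/well co-treated with 5-fluorouridine and compound, 16 hr in 5% CO2 at 37 °C; ONE-Glo luminescence read after 30 min.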
Rab9 prom act: Rab9 promoter activation; Potency, µM (series often up to 9.22 µM), usual class: activators; AID 485297; 320,000 tested, 2.8% active; Huh7 Rab9 promoter-luciferase reporter, luminescence, 24 h; also: nearly all actives have a fitted effect of over 60% in size
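Luciferase signal after 10 min detection reagent at ambient indicates Rab9 promoter upregulation; stably transfected Huh7 cells were treated 24 h with compound in DMSO at 37 °C, 5% CO2.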
FLuc counter: firefly luciferase modulation, counter-screen for miR-21 project | P08659 | purified FLuc, Km substrates, luminescence inhibition | Potency, µM (titrated, usually from 57.5 µM), actives largely listed as inhibitors | 360,000 tested, 6.9% active | AID 588342; also: nearly all actives have a fitted effect of over 55% in size
Target sequence (P08659 whole entry, looked up): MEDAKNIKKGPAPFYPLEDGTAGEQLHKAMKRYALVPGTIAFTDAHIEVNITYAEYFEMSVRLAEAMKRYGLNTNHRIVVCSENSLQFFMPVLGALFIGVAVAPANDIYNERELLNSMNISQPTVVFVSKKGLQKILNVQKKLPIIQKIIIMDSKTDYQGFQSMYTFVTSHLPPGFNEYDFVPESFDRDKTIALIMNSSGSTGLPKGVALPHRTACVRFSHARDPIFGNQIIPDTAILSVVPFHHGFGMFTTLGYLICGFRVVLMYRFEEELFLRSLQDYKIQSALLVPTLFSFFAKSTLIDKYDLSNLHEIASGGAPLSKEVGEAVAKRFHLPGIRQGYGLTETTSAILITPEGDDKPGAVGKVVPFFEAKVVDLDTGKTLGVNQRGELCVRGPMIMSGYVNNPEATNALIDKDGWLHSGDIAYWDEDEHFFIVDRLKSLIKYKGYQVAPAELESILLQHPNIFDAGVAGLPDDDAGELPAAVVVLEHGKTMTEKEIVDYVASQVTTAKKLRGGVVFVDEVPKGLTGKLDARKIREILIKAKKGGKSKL
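Purified P. pyralis luciferase (10nM final) with 10uM D-luciferin and 10uM ATP (Km levels) in 50mM Tris acetate pH 7.5, 10mM Mg acetate, 0.01% Tween-20, 0.05% BSA; qHTS 6-point titration, ~60 µM downward; luminescence read.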
ELG1 genotoxic: genotoxicity induction in ELG1-luciferase HEK293T cells. AID 504466. HEK293T ELG1-luciferase reporter, luminescence, 16 h. 330,000 tested, 1.3% active. Potency, µM (highest dose often 46 µM), most hits filed as activators; also: nearly all actives have a fitted effect of over 60% in size
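HEK293T cells expressing luciferase-tagged ELG1 were treated with compound or DMSO for 16 hr at 37°C. Luciferase activity was then read after 30 min with ONE-Glo at room temperature; rising signal flags genetic stress.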
Numbers stand for hits; – = inactive; ? = inconclusive; · = not tested or not shown; ! = repeats disagree; [ ] = another dose, or the depositor's remark. Calls follow the shape of the dose curve; as a rule, active = well fitted curve in the direction sought with a large enough effect; inconclusive = small, poorly fitted or top-dose-only effect, or another doubt; inactive = no such curve, though single readings can be large; an effect the other way counts as inactive or inconclusive.

SMILES	NPC1 promoter act	SMN2 splice enh	ELG1 repair inh	Rab9 prom act	FLuc counter	ELG1 genotoxic
O=C(O)CCCN1C(=O)c2cccc3cccc(c23)C1=O	–	·	?	–	–	–
O=C(O)c1cc(NC(=O)c2ccc(Cl)c([N+](=O)[O-])c2)cc(C(=O)O)c1	–	–	–	–	–	?
CCCCn1c(SCc2c(C)noc2C)nc2cc(S(N)(=O)=O)ccc21	–	?	?	–	–	18.4µM
Clc1ccc(-n2nnnc2-c2cnc(-c3ccncc3)nc2-c2cccs2)cc1	–	–	?	–	–	–
CC[C@H](C)Cc1cn([C@@H](CCCN=C(NC(=O)OC(C)(C)C)NC(=O)OC(C)(C)C)C(=O)NCCCCCCCCCCC(=O)N2CCN(C(=O)OC(C)(C)C)CC2)nn1	–	·	7.3µM	–	–	–
Cc1ccc(-c2csc(NC(=O)c3ccc(-c4ccccc4)cc3)n2)o1	–	–	–	–	4.3µM	18µM
O=C(NNC1=NCCCCC1)Nc1ccc(Cl)cc1	–	·	–	?	?	–
O=S(=O)(Nc1cccc(S(=O)(=O)N2CCCCC2)c1)c1ccc(Cl)s1	·	·	–	·	·	–
Cc1ccc2nc3ccc(N4CCN(C)CC4)nn3c(=O)c2c1	1.6µM	·	?	3.5µM	6µM	?
COc1ccc(-c2cc(=O)c3c(O)cc(O)c(-c4cc(-c5cc(=O)c6c(O)cc(O)cc6o5)ccc4OC)c3o2)cc1	·	–	·	·	·	·
COc1ccccc1N1CCN(S(=O)(=O)c2c(C)sc3ncn(CC(=O)N(C)c4ccc(Cl)cc4)c(=O)c23)CC1	·	–	·	·	–	·
C=CCN1c2ccccc2[C@]23C[C@@H](C(=O)OC)N(S(=O)(=O)c4c(C)noc4C)C2=NC(C(=O)OC)=C(C(=O)OC)[C@H]13	·	–[9.22 µM]	·	·	·	·
CCOC(=O)c1c(C)oc2ncnc(Nc3ccc(OC)cc3OC)c12	·	–	·	·	–	·
CCCCn1c(N)c(N(C)C(=O)c2ccc(OCC3CCCO3)cc2)c(=O)[nH]c1=O (stereo not drawn)	–	·	–	–	·	–
Cc1ccc(-c2cc(C(=O)Nc3ccc(S(=O)(=O)Nc4onc(C)c4C)cc3)c3ccccc3n2)cc1	–	–	–	–	13.5µM	–
CCOC(=O)C1(N(CC)CC)Sc2cc(C)ccc2NC1=O (stereo not drawn)	–	–	–	–	–	–
C#CCOCCOCCOCCNc1nc(N2CCN(C(=O)CCCCCCCCCCNC(=O)[C@@H](CCC(=O)O)n3cc(CCCCCN)nn3)CC2)nc(N2CCN(C(=O)CCCCCCCCCCNC(=O)[C@H](CCCCN)n3cc(C[C@@H](C)CC)nn3)CC2)n1	–	·	3.16µM	–	–	–
COc1ccc(/C(N)=N/OC(=O)c2ccco2)cc1OC	?	11µM	?	?	?	?
COc1ccc(-c2cc(C)no2)cc1S(=O)(=O)NC(C)C	·	·	·	·	–	·
Cc1ccc(S(=O)(=O)N2CCCCC2)cc1NC(=O)c1ccc2c(=O)n3c(nc2c1)CCCCC3	–	–	11.6µM	–	–	–
CCCn1ccc2c(OCC(=O)NCc3ccccc3Cl)cccc2c1=O	·	·	·	·	–	·
O=C(Nc1ccc(Cc2ccncc2)cc1)c1ccc(Br)o1	–	–	?	–	?	–
O=C1c2ccccc2C(=O)N1CCC1=CCCCC1	–	–	?	–	15.1µM	?
CC(=O)c1cccc(NC(=O)c2cc(-c3ccc(C)cc3)on2)c1	?	?	?	?	?	4.6µM
CN(C(=O)c1ccco1)c1nc(-c2ccccc2)cs1	2.51µM	·	?	2µM	5.36µM	?
SMILES	NPC1 promoter act	SMN2 splice enh	ELG1 repair inh	Rab9 prom act	FLuc counter	ELG1 genotoxic
O=C(N/N=C/c1ccccn1)c1cc(-c2cccc3ccccc23)n[nH]1	–	–	–	–	?	–
Cc1ccc(-n2c(SCc3ccccc3)nc3c([nH]c4ccccc43)c2=O)cc1	·	·	·	·	–	·
CC1CCN(C(=O)CSC2=NS(=O)(=O)c3cc(F)ccc3N2)CC1	–	·	?	–	–	–
COC(=O)c1c(NC(=O)c2ccc(C)cc2)csc1C	–	·	–	–	11µM	–
COc1ccc(NC(=O)c2cc(-c3cc(C)cc(C)c3O)n[nH]2)cc1Cl	–	–	21µM	–	?	–
Cc1ccc2c(=O)c(C(=O)c3ccccc3)cn(CC(=O)NCc3ccccc3)c2n1	·	·	·	·	–	·
c1nnc(-c2ccc3c(c2)OCO3)o1	–	–	–	–	–	–
Cc1ccc(Nc2ncnc3c2oc2ccccc23)cc1	2.5µM	13µM	?	2µM	3.4µM	7.3µM
NC(=NC(=O)c1ccc(OC(F)(F)F)cc1)c1ccc(C(F)(F)F)cn1	–	·	–	–	–	–
CCCCn1c(SCC(=O)N2CCCC2)nc2cc(S(N)(=O)=O)ccc21	–	–	–	–	–	–
COc1ccccc1C(=O)NCC(=O)OCc1csc(-c2ccccc2)n1	–	?	?	–	–	–
COc1ccc(NC(=O)c2ccc3c(c2)OCO3)cc1[N+](=O)[O-]	2.8µM	?	?	3.2µM	?	?
Cc1[nH]c2ccccc2c1/C=N/Nc1ccccn1	–	–	–	–	24µM	–
CC(=O)Oc1ccc2nc(-c3ccco3)oc(=O)c2c1	–	·	–	–	12µM	–
Cc1ccc(-c2nc3cccnc3s2)cc1NS(=O)(=O)c1cccs1	–	·	–	–	27µM	–
CCN(Cc1ccncc1)C(=O)c1cc(COc2ccc(C)c(C)c2)on1	–	·	–	–	–	–
COCCOC(=O)C1=C(C)NC(=S)NC1/C=C/c1ccccc1 (stereo not drawn)	–	–	5.8µM	–	–	–
O=C(Nc1cccc(C(=O)Nc2cccc(Br)c2)c1)c1ccccc1	–	·	–	–	?	–
Cc1ccc(S(=O)(=O)Nc2cc3c(cc2NCc2ccccc2)n(C)c(=O)n3C)c(C)c1	·	10µM	·	·	?	·
Cc1ccc2nc(N(CCCN(C)C)C(=O)c3ccc4ncsc4c3)sc2c1	?	·	?	4µM	17µM	?
CCOCCn1c(=NC(=O)CSCC(=O)Nc2cc(C)on2)sc2cc(OC)ccc21	–	·	15µM	–	–	–
Cc1cccc(C)c1NC(=O)COC(=O)c1cccc2c1C(=O)c1ccccc1C2=O	–	–	12µM	–	–	–
O=[N+]([O-])c1cccc(-c2cn3ccccc3n2)c1	–	·	–	–	–	–
O=C(/C(=C\c1ccccc1)c1nc2ccccc2[nH]1)c1ccc(Cl)cc1	2.82µM	–	?	?	–	?
O=C(CSc1ncnc2ccccc12)c1cccs1	1.78µM	·	?	0.447µM	1.51µM	?
Cc1cccc(C(=O)O/N=C/c2ccc(Br)cc2)c1	–	–	?	–	3.4µM	?
O=C(N/N=C/c1cn(-c2ccccc2)nc1-c1cc2ccccc2o1)c1c[nH]c2ccccc12	1.8µM	4µM	?	1.4µM	1.9µM	?
O=C(O)CCC(=O)Nc1cccc(-c2nc3ccccc3o2)c1	–	·	–	–	10.7µM	–
COCCCNC(=S)NNC(=O)c1cc(-c2cccnc2)nc2ccccc12	–	·	–	–	11µM	–
